Laboratory results: PubChem BioAssay (NCI)
The panel holds about 79,000 compounds, 15% with a hit somewhere; the sample as a whole holds those more often. Active and inactive are the calls of the source. Rule as the data show it: active = growth inhibition above about 70%; inactive = the rest.

Assays:
[1] = NCI Yeast Anticancer Drug Screen. Data for the rad52 strain (AID 147);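 also: 0% = growth of vehicle-treated control cultures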; settings: S. cerevisiae rad52 mutant growth inhibition, hits give high values
Method in brief: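 Growth of repair-deficient yeast cells was compared between compound-treated and vehicle-treated cultures to give percent inhibition.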

[2] = NCI Yeast Anticancer Drug Screen. Data for the wt1 strain (AID 149);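 also: 0% = growth of vehicle-treated wt1 cultures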; settings: S. cerevisiae wt1 strain (SPY 50644) growth inhibition, hits give high values
Method in brief: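 wt1 strain grown with compound or vehicle; inhibition taken from the growth difference.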

[3] = NCI Yeast Anticancer Drug Screen. Data for the rad50EPP+ strain (AID 151);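 also: 0% = growth of vehicle-treated control cultures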; settings: S. cerevisiae rad50 mutant strain, hits give high values
Method in brief: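 Measured: growth inhibition of rad50EPP+ yeast. Reference: vehicle-treated controls. Screen uses strains with defined genetic alterations in DNA damage repair or cell cycle control.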

[4] = NCI Yeast Anticancer Drug Screen. Data for the mgt1 strain (AID 153); settings: S. cerevisiae mgt1 mutant growth inhibition, hits give high values
Method in brief: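 Compounds were applied to mgt1 mutant yeast, and growth was then compared against vehicle-treated control cultures to give percent inhibition.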

[5] = NCI Yeast Anticancer Drug Screen. Data for the rad50 strain (AID 155);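 also: 0% = growth of vehicle-only cultures of the same strain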; settings: S. cerevisiae rad50 strain growth inhibition, hits give high values
Method in brief: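 DNA repair mutant yeast, compound exposure, growth read-out; inhibition is taken relative to vehicle.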

[6] = NCI Yeast Anticancer Drug Screen. Data for the mec2-1 strain (AID 157); settings: S. cerevisiae mec2-1 strain, hits give high values
Method in brief: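 Compounds were applied to mec2-1 yeast cells. Their growth was then compared with that of vehicle-treated cultures to give growth inhibition.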

[7] = NCI Yeast Anticancer Drug Screen. Data for the sgs1 mgt1 strain (AID 161);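 also: 0% = growth of cultures given vehicle only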; settings: S. cerevisiae sgs1 mgt1 strain, hits give high values
Method in brief: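 Percent growth inhibition was derived by comparing compound-exposed mutant yeast with vehicle-exposed cultures. The strain carries alterations in DNA damage repair.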

[8] = NCI Yeast Anticancer Drug Screen. Data for the CLN2oe strain (AID 163);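 also: 0% = growth of vehicle-only control cultures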; settings: S. cerevisiae CLN2oe strain, hits give high values
Method in brief: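 Cells of an engineered yeast line with disturbed cell-cycle regulation are treated with compound. Inhibition of growth is then calculated relative to the vehicle-treated reference.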

[9] = NCI Yeast Anticancer Drug Screen. Data for the cln2 rad14 strain (AID 165);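 also: 0% = growth equal to vehicle treated cultures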; settings: S. cerevisiae cln2 rad14 strain, hits give high values
Method in brief: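 Strain: cln2 rad14 yeast, altered in cell cycle control and DNA damage repair. Read-out: growth inhibition vs vehicle.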

[10] = NCI Yeast Anticancer Drug Screen. Data for the bub3 strain (AID 167); settings: S. cerevisiae bub3 mutant strain, hits give high values
Method in brief: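 In this screen, a yeast mutant lacking normal mitotic checkpoint function is challenged with compound. Relative growth versus vehicle gives the inhibition value.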

[11] = NCI Yeast Anticancer Drug Screen. Data for the wt2 strain (AID 169);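 also: 0% = growth of vehicle-treated yeast cultures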; settings: S. cerevisiae wt2 strain growth inhibition, hits give high values
Method in brief: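 Growth of compound-treated yeast is measured and expressed as inhibition relative to vehicle-only controls.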

[12] = NCI Yeast Anticancer Drug Screen. Data for the mlh1 strain (AID 171);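 also: 0% = growth of vehicle-treated control cultures of the same strain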; settings: S. cerevisiae mlh1 strain growth inhibition, hits give high values
Method in brief: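 Test agents were incubated with yeast bearing a defined DNA damage repair or cell cycle control alteration; values are growth inhibition normalised to vehicle-treated cultures.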

[13] = NCI Yeast Anticancer Drug Screen. Data for the sgs1 strain (AID 173);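 also: 0% = growth of vehicle-only control cultures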; settings: S. cerevisiae sgs1 mutant, hits give high values
Method in brief: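 Strain with an altered DNA repair or cell cycle pathway exposed to compound. Growth then measured. Value = inhibition versus vehicle control.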

[14] = NCI Yeast Anticancer Drug Screen. Data for the mlh1 rad18 strain (AID 175); settings: S. cerevisiae mlh1 rad18 strain growth inhibition, hits give high values
Method in brief: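 A repair-deficient yeast strain is exposed to test compound, and growth is scored relative to vehicle-treated controls.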

[15] = NCI Yeast Anticancer Drug Screen. Data for the rad18 strain (AID 177); settings: S. cerevisiae rad18 mutant growth inhibition, hits give high values
Method in brief: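 DNA-repair-defective yeast; compound treatment; growth inhibition scored against vehicle.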

[16] = at 5.0 µM (retest, dose inferred, filed as 0.5)
[17] = at 50.0 µM (retest, dose inferred, filed as 5.0)

Measured: growth inhibition

S=C(NCc1ccccn1)N/N=C/c1ccccn1
inactive: [3]; at 1.2 µM 34% | [3]; at 3.7 µM 63% | [5]; [16] 40% | [6]; [16] 33% | [7]; [16] 69% | [9]; [16] -1% | [10]; [16] -10% | [14]; [16] 5%
active: [1]; at 1.2 µM 98% | [1]; at 3.7 µM 99% | [1]; at 11.0 µM 99% | [1]; at 33.0 µM 99% | [1]; at 100.0 µM 98% | [2]; at 1.2 µM 98% | [2]; at 3.7 µM 98% | [2]; at 11.0 µM 99% | [2]; at 33.0 µM 99% | [2]; at 100.0 µM 99% | [3]; at 11.0 µM 87% | [3]; at 33.0 µM 93% | [3]; at 100.0 µM 96% | [4]; at 1.2 µM 97% | [4]; at 3.7 µM 98% | [4]; at 11.0 µM 99% | [4]; at 33.0 µM 99% | [4]; at 100.0 µM 99% | [5]; at 1.2 µM 97% | [5]; at 3.7 µM 98% | [5]; at 11.0 µM 98% | [5]; at 33.0 µM 98% | [5]; [17] 99% | [5]; at 50.0 µM 75.5% | [5]; at 100.0 µM 98% | [6]; at 1.2 µM 97% | [6]; at 3.7 µM 98% | [6]; at 11.0 µM 99% | [6]; at 33.0 µM 99% | [6]; [17] 99% | [6]; at 50.0 µM 84.2% | [6]; at 100.0 µM 99% | [7]; [17] 99% | [7]; at 50.0 µM 90.1% | [8]; at 1.2 µM 97% | [8]; at 3.7 µM 99% | [8]; at 11.0 µM 99% | [8]; at 33.0 µM 99% | [8]; at 100.0 µM 99% | [9]; [17] 99% | [9]; at 50.0 µM 89.7% | [10]; at 1.2 µM 94% | [10]; at 3.7 µM 98% | [10]; at 11.0 µM 99% | [10]; at 33.0 µM 99% | [10]; [17] 99% | [10]; at 50.0 µM 90.1% | [10]; at 100.0 µM 98% | [11]; at 1.2 µM 97% | [11]; at 3.7 µM 98% | [11]; at 11.0 µM 98% | [11]; at 33.0 µM 99% | [11]; at 100.0 µM 99% | [12]; at 1.2 µM 96% | [12]; at 3.7 µM 98% | [12]; at 11.0 µM 98% | [12]; at 33.0 µM 97% | [12]; at 100.0 µM 98% | [13]; at 1.2 µM 99% | [13]; at 3.7 µM 98% | [13]; at 11.0 µM 98% | [13]; at 33.0 µM 99% | [13]; at 100.0 µM 99% | [14]; [17] 99% | [14]; at 50.0 µM 90.7% | [15]; at 1.2 µM 98% | [15]; at 3.7 µM 98% | [15]; at 11.0 µM 98% | [15]; at 33.0 µM 98% | [15]; at 100.0 µM 99%
